Measured values as given in PubChem BioAssay (NCATS).
Inconclusive results are not listed. Entries that show only a call come without a potency. Calls of active or inactive are those of the source. Unless noted, calls follow the shape of the dose curve; as a rule, active = well fitted curve in the direction sought with a large enough effect; inconclusive = small, poorly fitted or top-dose-only effect, or another doubt; inactive = no such curve, though single readings can be large; an effect the other way counts as inactive or inconclusive.

What was measured:
[1] = target: Thioredoxin reductase 1, cytoplasmic (Rattus norvegicus) (UniProt O89049); experiment: qHTS Assay for Substrates of Mammalian Selenoprotein Thioredoxin Reductase 1 (TrxR1) (AID 488772);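 also: NADPH fluorescence in the first read after selenite addition and not the 8 min delta; a drop in NADPH fluorescence below the no-compound background marks a TrxR1 substrate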; also: potency is read from the fitted curve at half-maximal effect
Summary of the method: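 Quantitative HTS in Tris-HCl buffer at pH 7.5 with EDTA and Tween-20, using rat TrxR1, 400 uM NADPH and 400 uM selenite (final). A fall in initial NADPH fluorescence relative to background marked substrate behaviour.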

[2] = target: Thioredoxin reductase 1, cytoplasmic (Rattus norvegicus) (UniProt O89049); experiment: qHTS Assay for Inhibitors of Mammalian Selenoprotein Thioredoxin Reductase 1 (TrxR1) (AID 488773); settings: Potency: inhibition; also: nearly all actives have a fitted effect of over 40% in size; also: potency is read from the fitted curve at half-maximal effect
Summary of the method: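 Steps: enzyme (90 nM) plus NADPH (400 uM final), 5 min at ~22 deg C; compound added, 15 min; selenite (400 uM final) added; fluorescence followed for 8 min. Concentration-response curves derived from the normalized delta values.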

[3] = target: Flap endonuclease 1 (Homo sapiens) (UniProt P39748); experiment: qHTS Validation Assay for the Inhibitors of Human Flap endonuclease 1 (FEN1) (AID 488816)
Summary of the method: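 FEN1, dispensed as a 10 nM reagent, was preincubated with pin-transferred compounds for 15 min at room temperature before substrate was added (50 nM final). Plates were read at 0 and 15 min, and a four-parameter Hill equation was fitted to the concentration-response data.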

[4] = target: Chromobox protein homolog 1 (Homo sapiens) (UniProt P83916); experiment: qHTS Validation Assay for Inhibitors of HP1-beta Chromodomain Interactions with Methylated Histone Tails (AID 488953); also: nearly all actives have a fitted effect of over 50% in size; also: potency is read from the fitted curve at half-maximal effect
Summary of the method: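 50 nM HP1-beta + 50 nM biotin-H3(1-18)K9me3, PBS pH 7.4, 0.01% Tween-20, 30 min RT; compound added, 30 min RT; AlphaScreen beads 10 ug/mL final, 30 min dark; luminescence read.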

[5] = target: Transient receptor potential cation channel subfamily V member 1 (Homo sapiens) (UniProt Q8NER1); experiment: HTS Assay for Compounds that Act as Enhancers of the Vanilloid Receptor 1 (AID 488979)
Summary of the method: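 TRPV1-expressing cells loaded with Fluo-8 calcium dye; compounds added and calcium influx read kinetically for 3 min (agonist phase), then capsaicin at EC20 added and read 2 min more for enhancement. Fluorescence ex 480/em 520 nm.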

[6] = target: Thyrotropin receptor (Homo sapiens) (UniProt P16473); experiment: qHTS Assay for Antagonists of the Thyroid Stimulating Hormone Receptor (AID 488980); also: series mostly up to about 58 µM
Summary of the method: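 TSHR-HEK293 cells; 70 uM RO 20-1724 PDE inhibitor; compound + EC80 TSH (4 nM final); anti-cAMP cryptate antibody/cAMP-d2 in lysis buffer, 30 min RT; HTRF 665/620 nm read.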

[7] = target: D(1A) dopamine receptor (Homo sapiens) (UniProt P21728); experiment: HTS Assay for Allosteric Agonists of the Human D1 Dopamine Receptor: Primary Screen for Agonists (AID 488981); also: potency is read from the fitted curve at half-maximal effect
Summary of the method: (§1)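 Tetracycline-induced HEK293 T-REx cells force-coupled to calcium signalling were incubated overnight at 30 C and dye-loaded at room temperature. Calcium flux over 180 s after compound addition flagged agonists; a further 180 s read after EC20 dopamine flagged potentiators.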

[8] = Validation screen for small molecules that induce genotoxicity in human embryonic kidney (HEK293T) cells expressing luciferase-tagged ELG1 (AID 493106); also: potency is read from the fitted curve at half-maximal effect
Summary of the method: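 Luminescence from an ELG1-luciferase fusion serves as the read-out, rising when genetic stress elevates ELG1 protein. HEK293T reporter cells (2,000 per well) received 23 nL compound, incubated 16 hr at 37 °C, then ONE-Glo for 30 min at room temperature.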

[9] = target: Thyrotropin-releasing hormone receptor (Homo sapiens) (UniProt P34981); experiment: qHTS for Small Molecule Agonists and Allosteric Enhancers of Human TRH Receptor: Validation Screen for Agonists (AID 493127;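 active = calcium activation more than 3 SD above the typical response in the agonist read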;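 also: intracellular calcium rise by fluo-8 fluorescence before TRH EC20 addition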); settings: TRH receptor agonist cell assay; at 2 µM; stronger effect = higher value
Summary of the method: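 Cells 2000/well, 10% FCS, 18 h 33.5C/5% CO2 → fluo-8 Ca dye, RT 30 min–1.5 h → FDSS baseline 10 × 1 s → compound added → 230 cycles (1 s/cycle) agonist mode. TRH controls.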

[10] = Nrf2 qHTS screen for inhibitors: Validation (AID 493153; active = well fitted inhibition curve with a large enough effect in the main read-out, with a control signal flat, not every such curve was filed as active); settings: Potency: luciferase luminescence; viability change: measured here: cytotoxicity max response
Summary of the method: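 Luminescence from an ARE-firefly luciferase reporter in A549 cells gives Nrf2 inhibition; an earlier CellTiter-Fluor fluorescent read flags cytotoxicity. Cells in 5% FBS OPTI-MEM received compound dilution series for 18-24 h at 37°C.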

[11] = qHTS for Inhibitors of Cell Surface uPA Generation: Validation Assay (AID 493164)
Summary of the method: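 RAW 264.7 cells (4000/well) were plated overnight, then exposed for 18 h at 37 C, 5% CO2 to compounds in a 7-point 1:5 titration (2.45 nM–38.3 uM final). Intracellular ATP was read by ATP-Lite luminescence.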

[12] = target: Galactokinase (Homo sapiens) (UniProt P51570); experiment: qHTS Validation Assay for Inhibitors of Human Galactokinase (GALK) (AID 493189); also: potency is read from the fitted curve at half-maximal effect
Summary of the method: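 Luminescence from leftover ATP (Kinase-Glo Plus, 10 min) served as read-out after a 1 h room-temperature reaction of 5 nM GALK, 100 uM galactose and 35 uM ATP at pH8.0.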

[13] = target: D(1A) dopamine receptor (Homo sapiens) (UniProt P21728); experiment: HTS Assay for Allosteric Agonists of the Human D1 Dopamine Receptor: Primary Screen for Potentiators (AID 488982)
Summary of the method: as §1

[14] = target: Methanococcus maripaludis chaperonin (MmCpn) (UniProt Q6LX38); experiment: High-Throughput Screening for Modulators of Cytosolic Chaperonin Activity: MmCpn Primary Screen (AID 488978);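 also: 50 nM MmCpn enzyme hydrolysing 30 µM ATP at 37 °C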
Summary of the method: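 ADP formation read by HTRF Transcreener, 665/590 nm emission after 320 nm excitation. Enzyme: archaeal chaperonin at 50 nM final; substrate ATP 30 uM final; 10 min, 37C, after 5 min compound preincubation at RT.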

[15] = target: D(1A) dopamine receptor (Homo sapiens) (UniProt P21728); experiment: HTS Assay for Allosteric Agonists of the Human D1 Dopamine Receptor: Primary Screen for Antagonists (AID 488983);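 also: calcium flux response to an EC80 dopamine challenge measured with no-wash dye; nearly all actives have a fitted effect of over 65% in size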; also: potency is read from the fitted curve at half-maximal effect
Summary of the method: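 Cells are induced with tetracycline and incubated overnight at 30 C, then loaded with calcium dye for 30 to 90 minutes at room temperature. Compound addition is followed by a 180 s read, then an EC80 dopamine addition and another 180 s read.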

[16] = target: ATPase family AAA domain-containing protein 5 (Homo sapiens) (UniProt Q96QE3); experiment: Validation screen for small molecules that inhibit ELG1-dependent DNA repair in human embryonic kidney (HEK293T) cells expressing luciferase-tagged ELG1 (AID 493107); also: nearly all actives have a fitted effect of over 70% in size; also: potency is read from the fitted curve at half-maximal effect
Summary of the method: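 Luminescence from ONE-Glo, developed 30 min at room temperature, served as read-out of ELG1-luciferase levels. Beforehand, reporter HEK293T cells received 5-fluorouridine plus test compound for 16 hr at 37 °C.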

[17] = target: M-phase phosphoprotein 8 (Homo sapiens) (UniProt Q99549); experiment: qHTS Validation Assay for Inhibitors for MPP8 Chromodomain Interactions with Methylated Histone Tails (AID 488949);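 also: AlphaScreen signal from MPP8 chromodomain bound to biotinylated H3K9me3 peptide; top concentration of the series differs between compounds; nearly all actives have a fitted effect of over 55% in size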
Summary of the method: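 AlphaScreen read-out: streptavidin donor and nickel chelate acceptor beads (final 10 ug/mL), 30 min in the dark at RT. Complex of 50 nM MPP8 and 50 nM b-H3(1-18)K9me3 peptide had been exposed to compounds for 30 min beforehand.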

[18] = Validation screen for small molecules that induce DNA re-replication in SW480 colon adenocarcinoma cells (AID 504364); also: potency is read from the fitted curve at half-maximal effect
Summary of the method: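 250 cells/well; compound pinned in; 48 hr, 37 C, 5% CO2; Hoechst added, 40 min; nuclear fluorescence imaged, 405 ex / 500-530 em; re-replication scored as increase in high-intensity nuclei.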

Methanococcus maripaludis chaperonin (MmCpn), sequence (Q6LX38 1-543): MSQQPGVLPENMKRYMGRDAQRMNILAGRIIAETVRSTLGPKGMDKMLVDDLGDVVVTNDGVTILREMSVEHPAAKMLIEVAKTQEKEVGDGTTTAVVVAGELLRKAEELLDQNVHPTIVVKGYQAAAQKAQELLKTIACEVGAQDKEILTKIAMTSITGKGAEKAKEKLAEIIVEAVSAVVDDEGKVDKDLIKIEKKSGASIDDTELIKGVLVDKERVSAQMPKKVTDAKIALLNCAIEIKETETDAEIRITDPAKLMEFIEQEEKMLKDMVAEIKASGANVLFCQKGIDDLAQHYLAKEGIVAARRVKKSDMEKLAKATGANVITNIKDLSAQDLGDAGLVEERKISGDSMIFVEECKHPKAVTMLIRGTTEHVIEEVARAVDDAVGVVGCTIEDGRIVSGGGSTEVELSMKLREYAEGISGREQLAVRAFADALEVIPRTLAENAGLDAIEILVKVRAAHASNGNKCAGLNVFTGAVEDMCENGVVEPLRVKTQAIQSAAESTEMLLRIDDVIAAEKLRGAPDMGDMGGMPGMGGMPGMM
Chromobox protein homolog 1 (Homo sapiens), sequence (P83916 whole entry, looked up): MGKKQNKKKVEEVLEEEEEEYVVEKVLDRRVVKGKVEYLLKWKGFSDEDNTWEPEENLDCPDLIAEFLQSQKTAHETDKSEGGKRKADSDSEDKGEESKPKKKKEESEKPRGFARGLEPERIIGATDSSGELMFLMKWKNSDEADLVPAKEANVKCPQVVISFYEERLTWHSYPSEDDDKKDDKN
Thyrotropin receptor (Homo sapiens), sequence (P16473 whole entry, looked up): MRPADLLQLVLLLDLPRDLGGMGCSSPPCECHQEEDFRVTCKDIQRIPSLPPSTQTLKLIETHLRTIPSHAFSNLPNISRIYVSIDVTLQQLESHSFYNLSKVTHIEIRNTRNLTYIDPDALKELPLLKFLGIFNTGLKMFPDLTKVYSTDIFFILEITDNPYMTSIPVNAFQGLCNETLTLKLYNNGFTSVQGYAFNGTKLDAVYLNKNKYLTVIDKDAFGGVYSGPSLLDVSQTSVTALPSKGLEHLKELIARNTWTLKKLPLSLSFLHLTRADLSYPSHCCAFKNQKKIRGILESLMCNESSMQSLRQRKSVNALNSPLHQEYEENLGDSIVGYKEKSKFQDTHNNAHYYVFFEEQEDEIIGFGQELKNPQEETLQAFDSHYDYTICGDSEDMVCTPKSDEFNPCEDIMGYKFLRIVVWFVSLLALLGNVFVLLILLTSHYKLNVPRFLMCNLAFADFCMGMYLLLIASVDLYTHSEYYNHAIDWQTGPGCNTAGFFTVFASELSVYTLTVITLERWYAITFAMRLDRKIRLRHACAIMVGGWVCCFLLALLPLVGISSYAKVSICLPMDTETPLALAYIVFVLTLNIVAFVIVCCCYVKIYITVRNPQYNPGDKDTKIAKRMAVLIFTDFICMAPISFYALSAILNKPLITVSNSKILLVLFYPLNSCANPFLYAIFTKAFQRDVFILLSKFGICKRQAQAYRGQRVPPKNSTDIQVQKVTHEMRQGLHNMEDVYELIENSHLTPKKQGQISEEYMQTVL
Flap endonuclease 1 (Homo sapiens), sequence (P39748 whole entry, looked up): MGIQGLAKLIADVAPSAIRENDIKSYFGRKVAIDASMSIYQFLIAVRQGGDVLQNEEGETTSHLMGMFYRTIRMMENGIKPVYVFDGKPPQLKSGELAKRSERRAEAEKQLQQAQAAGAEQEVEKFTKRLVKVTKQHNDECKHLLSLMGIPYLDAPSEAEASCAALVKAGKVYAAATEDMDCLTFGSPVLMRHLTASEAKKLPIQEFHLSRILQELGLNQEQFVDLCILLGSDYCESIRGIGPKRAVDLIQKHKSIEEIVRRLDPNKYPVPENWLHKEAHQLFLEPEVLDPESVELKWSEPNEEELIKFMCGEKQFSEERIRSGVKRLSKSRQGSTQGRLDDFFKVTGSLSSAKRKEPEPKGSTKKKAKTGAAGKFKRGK
Galactokinase (Homo sapiens), sequence (P51570 whole entry, looked up): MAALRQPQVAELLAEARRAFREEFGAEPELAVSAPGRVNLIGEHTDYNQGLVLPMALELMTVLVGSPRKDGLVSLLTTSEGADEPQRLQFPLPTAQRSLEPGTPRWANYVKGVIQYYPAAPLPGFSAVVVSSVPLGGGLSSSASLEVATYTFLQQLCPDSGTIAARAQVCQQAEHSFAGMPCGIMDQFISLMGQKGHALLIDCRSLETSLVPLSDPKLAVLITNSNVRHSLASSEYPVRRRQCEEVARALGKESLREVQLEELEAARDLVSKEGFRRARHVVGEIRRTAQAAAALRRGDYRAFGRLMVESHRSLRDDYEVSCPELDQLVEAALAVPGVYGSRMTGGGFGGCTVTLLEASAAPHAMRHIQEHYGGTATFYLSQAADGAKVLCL
ATPase family AAA domain-containing protein 5 (Homo sapiens), sequence (Q96QE3 whole entry, looked up, the tested form may be a part): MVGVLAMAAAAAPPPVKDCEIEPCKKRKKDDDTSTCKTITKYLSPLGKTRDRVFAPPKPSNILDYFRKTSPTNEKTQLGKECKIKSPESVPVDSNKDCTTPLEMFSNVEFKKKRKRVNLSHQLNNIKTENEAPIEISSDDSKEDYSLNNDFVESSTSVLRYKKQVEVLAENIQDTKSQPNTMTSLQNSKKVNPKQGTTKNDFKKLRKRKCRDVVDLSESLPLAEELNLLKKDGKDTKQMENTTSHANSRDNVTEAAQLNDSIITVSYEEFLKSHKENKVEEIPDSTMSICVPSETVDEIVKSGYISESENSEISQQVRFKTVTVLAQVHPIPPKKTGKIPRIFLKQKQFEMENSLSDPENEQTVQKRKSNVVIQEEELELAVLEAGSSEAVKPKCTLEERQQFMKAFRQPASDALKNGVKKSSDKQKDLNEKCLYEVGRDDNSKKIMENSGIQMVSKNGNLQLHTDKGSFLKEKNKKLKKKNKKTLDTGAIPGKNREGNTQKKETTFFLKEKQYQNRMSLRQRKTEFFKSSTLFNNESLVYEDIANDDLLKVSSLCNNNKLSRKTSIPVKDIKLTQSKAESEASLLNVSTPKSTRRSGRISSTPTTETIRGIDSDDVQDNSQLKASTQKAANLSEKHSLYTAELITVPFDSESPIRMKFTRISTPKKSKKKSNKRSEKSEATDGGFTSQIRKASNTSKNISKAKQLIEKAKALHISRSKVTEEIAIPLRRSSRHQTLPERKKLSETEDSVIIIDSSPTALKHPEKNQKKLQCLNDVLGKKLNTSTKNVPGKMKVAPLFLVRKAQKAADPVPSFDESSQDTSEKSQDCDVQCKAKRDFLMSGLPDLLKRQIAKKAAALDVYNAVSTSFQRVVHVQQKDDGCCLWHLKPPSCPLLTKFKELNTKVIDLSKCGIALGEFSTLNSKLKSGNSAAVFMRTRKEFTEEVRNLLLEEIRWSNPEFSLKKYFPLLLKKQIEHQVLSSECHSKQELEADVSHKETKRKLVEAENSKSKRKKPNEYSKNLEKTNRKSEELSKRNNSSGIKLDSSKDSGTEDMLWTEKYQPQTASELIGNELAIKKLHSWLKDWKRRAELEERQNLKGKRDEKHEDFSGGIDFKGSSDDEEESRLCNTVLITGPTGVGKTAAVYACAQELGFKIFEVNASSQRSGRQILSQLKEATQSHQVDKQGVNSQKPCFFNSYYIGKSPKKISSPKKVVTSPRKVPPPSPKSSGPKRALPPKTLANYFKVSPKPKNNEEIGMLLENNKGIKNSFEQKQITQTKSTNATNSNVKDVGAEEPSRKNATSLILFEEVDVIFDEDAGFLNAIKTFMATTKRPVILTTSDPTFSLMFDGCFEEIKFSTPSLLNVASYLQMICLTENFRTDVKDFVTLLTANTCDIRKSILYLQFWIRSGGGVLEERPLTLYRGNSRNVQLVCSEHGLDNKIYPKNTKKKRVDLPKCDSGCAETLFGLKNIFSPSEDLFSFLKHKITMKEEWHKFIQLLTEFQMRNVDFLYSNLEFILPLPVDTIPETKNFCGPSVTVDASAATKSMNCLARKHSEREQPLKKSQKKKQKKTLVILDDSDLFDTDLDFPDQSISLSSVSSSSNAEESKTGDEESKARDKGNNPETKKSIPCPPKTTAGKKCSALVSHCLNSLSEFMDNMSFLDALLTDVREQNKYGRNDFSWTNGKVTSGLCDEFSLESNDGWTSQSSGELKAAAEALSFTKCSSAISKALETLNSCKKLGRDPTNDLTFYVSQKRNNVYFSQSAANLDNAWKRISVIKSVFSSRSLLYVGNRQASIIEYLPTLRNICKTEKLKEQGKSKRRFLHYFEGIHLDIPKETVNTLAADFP
D(1A) dopamine receptor (Homo sapiens), sequence (P21728 whole entry, looked up): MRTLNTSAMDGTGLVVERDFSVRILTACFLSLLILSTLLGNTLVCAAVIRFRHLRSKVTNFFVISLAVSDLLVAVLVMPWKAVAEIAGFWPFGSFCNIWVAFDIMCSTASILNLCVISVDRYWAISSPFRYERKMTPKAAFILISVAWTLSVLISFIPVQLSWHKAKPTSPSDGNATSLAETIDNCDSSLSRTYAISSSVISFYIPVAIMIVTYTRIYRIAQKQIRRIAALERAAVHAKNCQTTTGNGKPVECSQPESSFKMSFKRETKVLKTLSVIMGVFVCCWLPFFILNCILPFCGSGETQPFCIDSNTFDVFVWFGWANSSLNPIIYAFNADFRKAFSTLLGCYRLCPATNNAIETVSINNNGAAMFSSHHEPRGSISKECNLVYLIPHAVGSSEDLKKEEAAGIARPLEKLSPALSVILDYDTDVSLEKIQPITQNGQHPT
Thyrotropin-releasing hormone receptor (Homo sapiens), sequence (P34981 whole entry, looked up): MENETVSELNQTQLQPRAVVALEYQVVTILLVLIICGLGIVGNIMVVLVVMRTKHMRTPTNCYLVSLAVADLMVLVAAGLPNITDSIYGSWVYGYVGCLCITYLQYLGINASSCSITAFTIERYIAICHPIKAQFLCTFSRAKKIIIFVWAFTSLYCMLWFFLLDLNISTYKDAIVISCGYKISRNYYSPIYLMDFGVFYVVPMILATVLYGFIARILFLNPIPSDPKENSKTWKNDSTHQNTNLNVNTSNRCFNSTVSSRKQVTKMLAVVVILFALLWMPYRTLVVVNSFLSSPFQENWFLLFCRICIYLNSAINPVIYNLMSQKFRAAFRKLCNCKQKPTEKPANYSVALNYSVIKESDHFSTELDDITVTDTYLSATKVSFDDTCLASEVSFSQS

SMILES | Potency [1] | Potency [2] | Potency [3] | Potency [4] | outcome [5] | outcome [6] | Potency [7] | Potency [8] | activation [9] | Potency [10] | viability change [10] | outcome [11] | Potency [12] | Potency [13] | outcome [14] | Potency [15] | Potency [16] | Potency [17] | Potency [18]
N#C/C(=C\c1ccc(O)c(O)c1)C(=O)NCCCc1ccccc1 | inactive | inactive | inactive | 5.62 µM (active) | inactive | inactive | inactive | inactive | 0.625% (inactive) | inactive | -10.3% | inactive | inactive |  |  |  |  |  | 
O=C(/C=C/c1ccc(O)c(O)c1)OCCc1ccccc1 | inactive | inactive | inactive |  | inactive | inactive |  | 20.6 µM (active) | 0.812% (inactive) | inactive | -1.73% | inactive | inactive | inactive |  |  |  |  | 
O=C(c1ccc(Cl)cc1)N1CCN(c2ccc([N+](=O)[O-])c3ncccc23)CC1 | inactive | inactive | inactive |  |  |  | inactive | inactive |  |  |  | inactive |  | inactive | inactive | inactive | 20.6 µM (active) |  | 
CO/S(=N\S(=O)(=O)c1ccc(Cl)cc1)c1ccc([N+](=O)[O-])cc1 (stereo unspecified) | inactive | inactive | inactive |  |  |  | inactive | inactive |  | inactive | -1.86% | inactive |  |  |  |  | inactive |  | 
COc1cc(OC)c(/C=C2/C(=O)Nc3ccccc32)c(OC)c1 | inactive | inactive | inactive |  | inactive | inactive | inactive |  | 1.38% (inactive) |  |  | inactive | inactive | inactive | inactive | inactive |  |  | 
CC(=O)SCC[N+](C)(C)C | inactive | inactive |  | inactive | inactive | inactive | inactive | inactive | 0.875% (inactive) | inactive | -2.78% | inactive | inactive | inactive | inactive | inactive | inactive | inactive | inactive
Cc1cc(NC2CCCCC2)nc(-n2nc(C)cc2C)n1 | inactive | inactive | inactive |  |  |  | inactive | inactive |  | inactive | -6.43% | inactive |  | inactive | inactive |  | 14.6 µM (active) | inactive | 
CCNC(=O)[C@H]1O[C@@H](n2cnc3c(N)nc(NCCc4ccc(CCC(=O)O)cc4)nc32)[C@H](O)[C@@H]1O | inactive | inactive | inactive | inactive |  |  | inactive | inactive |  | inactive | 0.951% | inactive |  | inactive |  |  | inactive |  | 
COc1ccc(/C=C/C(=O)Nc2ccccc2C(=O)O)cc1OC | inactive | inactive |  |  | inactive | inactive | inactive | 1.64 µM (active) | -5.44% (inactive) |  |  | inactive | inactive | inactive |  | inactive |  | inactive | inactive
CC12C(=O)OC(=O)C1(C)C1CCC2O1 (stereo unspecified) | inactive | inactive |  | inactive | inactive |  | inactive | 2.91 µM (active) | -0.25% (inactive) |  |  | inactive | inactive | inactive | inactive |  | 14.6 µM (active) | inactive | inactive
COc1cc(SC)ccc1C(=O)N1CCC(Cc2ccccc2)CC1 | inactive | inactive | inactive | inactive |  |  | inactive | inactive |  | inactive | 1.59% | inactive |  | inactive |  | inactive | inactive |  | 
Cc1ccc(C(=O)O[C@H](C(=O)O)[C@@H](OC(=O)c2ccc(C)cc2)C(=O)O)cc1 (tested in a mixture with another compound) | inactive | inactive |  | inactive | inactive |  | inactive | inactive | 1.25% (inactive) | inactive | -3.95% | inactive | inactive | inactive | inactive |  | inactive | inactive | inactive
Nc1ncnc2c1ncn2[C@@H]1O[C@H](COP(=O)(O)OP(=O)(O)OP(=O)(O)OP(=O)(O)OC[C@@H]2O[C@H](n3cnc4c(N)ncnc43)[C@@H](O)[C@H]2O)[C@@H](O)[C@H]1O | inactive | inactive | inactive |  |  |  | 0.562 µM (active) | inactive |  | inactive | 2.98% | inactive |  |  | inactive |  |  | inactive | 
COc1ccccc1N1CCN(CCCCNS(=O)(=O)c2cccc3c(N(C)C)cccc23)CC1 | inactive | inactive | inactive |  | inactive | inactive | inactive | inactive | -3.25% (inactive) |  |  | inactive | inactive | inactive |  |  |  | inactive | 14.6 µM (active)
COc1cc2nc(N3CCN(C(=O)OCc4ccccc4)C(C(=O)NC(C)(C)C)C3)nc(N)c2cc1OC (stereo unspecified) | inactive | inactive |  |  | inactive | inactive | inactive | inactive | -3.06% (inactive) | inactive | -20.4% | inactive | inactive | inactive |  | inactive |  | inactive | 
NS(=O)(=O)C#Cc1ccccc1 | inactive | 4.74 µM (active) | inactive |  |  |  | inactive |  |  |  |  | inactive |  | inactive | inactive | inactive |  | inactive | 
O=C1C(SCCO)=C(SCCO)C(=O)c2ccccc21 | 16.8 µM (active) | 26.7 µM (active) |  |  | inactive | inactive | inactive | inactive | -3.25% (inactive) |  |  | inactive | 25.1 µM (active) |  | inactive | 11.2 µM (active) |  | inactive | 
COC(=O)c1c(C)[nH]c(C)c1C(=O)c1ccccc1Cc1ccccc1 | inactive | inactive | inactive | 44.7 µM (active) | inactive | inactive | inactive | inactive | 7.25% (inactive) | inactive | -8.95% | inactive | inactive |  |  | inactive | inactive |  | inactive
CC(C)Cc1ccc([C@H](C)C(=O)O)cc1 | inactive | inactive |  | inactive |  | inactive | inactive | inactive | 0.688% (inactive) | inactive | 6.18% | inactive |  |  | inactive | inactive | inactive | inactive | inactive
